About 3,700 (7%) of roughly 53,000 sequences were called active. The entries come from a sample that favours actives as a whole. Unmarked numbers belong to inactive results.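 The calls were made as follows: active = gene knockdowns whose robust z-score for IL-1 alpha signal is at least 2 or at most -2, so actives lie on both sides; inactive = the rest.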

This assay in a line: Components of the Cytosolic LPS Sensing Pathway: Gene Identification via Genome-wide siRNA Screen.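 Also: robust z of the log signal after scaling to non-targeting control siRNA wells of the plate.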 The following applies: RAW264.7 macrophages, IL-1a HTRF, actives lie on both sides, screened at 100 nM (by protocol), cells primed 5 h with Pam3CSK4 first. In short, it runs like this: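 RAW264.7 mouse macrophages reverse-transfected with single siRNAs (100 nM final) for 48h, primed with Pam3CSK4 for 5 hours, then transfected with LipidA for 24 hour. Supernatant IL-1a read by HTRF; values normalized to negative-control median, log-transformed robust z-scores.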
(Time-resolved FRET reads energy transfer from a long-lived donor to a nearby acceptor.)
GGAGGUAAAAGAUGAGAAATT against Plekho1: the z-score is 1.57.
In the case of CCAGAUUAUGACAAAGCGUTT against Glyat, the z-score was -0.0538.
As for GGAAUGCAAAAAACUCUGGTT against Gzmg, the z-score is 0.906.
The result for GGAUUAUGAUCCAGAAUUCTT against Omd reads 2.96 (active); that for GCAUAUGCUUUUACAACACTT against Zfp280c, 0.252; that for GGGCUCUAACAUCUUAUACTT against Tbc1d31, 1.54.
On to GGAACCUACUGCUACAUCATT against Sftpc, for which the z-score was 2.24 (active).
On to GGCUCUUCUUAUGCACCCUTT against Pdyn, for which the z-score was -0.543.
In the case of GCUCAUCAAGCUGUACCUATT against Eif2b1, the z-score is 1.16.
The figure for GGUUUAAUGUUAUAUACGGTT against Olfr606 is 2.43 (active); for CCUAAUCUUCGUGCUUUACTT against Minpp1 it is 1.4; for GCCAAAAAAGCUGUCAGUUTT against Nkx2-3 it is -1.11.
The result for GCUUCAUAUAGACAAAGCCTT against Epo reads -0.625.
In the case of GGAUGCUCUCUUAAAUGGATT against Gbp6, the z-score was 0.327.
Turning to GACGAAUAUCAUCUCACACTT against Olfr875, the z-score is 0.901.
The figure for GGUCCAAGUAAUGAACUCATT against Olfr155 is -1.19; for GGGAUGUGAUAGUUCAUAATT against Stil it is -0.304.
As to GCAAGCUGAGCAUUGAUGATT against Csk, the z-score was 0.0106.
As for CCAAAAUAAGUGUGGUCAATT against Vstm2l, the z-score is -0.623.
Consider GGGUACAAAACUUGAACUUTT against Gins3, for which the z-score was 2.84 (active).
The result for GCUUGCUAGAGUGAUCUCGTT against Adsl reads -0.331.
Consider GCAAAACUGAACAAAGUACTT against Xirp2, for which the z-score is 0.658.
In the case of GGAAAAAAACUUGCUGGAUTT against Ppp3ca, the z-score is -0.681.
In the case of GGAAGAACAGGAAGAAGUGTT against Pank1, the z-score is 1.02.
The result for GGAGCUAAGGGAACAAUUATT against Psmc6 reads -2.1 (active); that for GGAAAUGAUACCUUACCACTT against Zfp715, 0.162; that for GGCACUUCAAGGAGUUUUUTT against Lig4, 3.25 (active).
For GGAGGACGUAACUAAAUCATT against Napepld, the z-score is -0.934.
The result for CCUAAUGGUUCAGGAUACGTT against Pcdhb5 reads -0.641; that for GGCAGUGGAGUGUAUGGAUTT against Popdc2, -0.531; that for GGAAAAUUCAGGAAGUUUGTT against Magi3, 0.489.
The result for GGUUAUCAAAGCUAAGAAUTT against Ifi209 reads -0.0859.
Consider “GCAGAGACUACUUAGCAAGTT against Adprm”, for which the z-score is 2.29 (active).
As to CCGUCGUACACAAUCUUACTT against Fgfr4, the z-score is -0.512.
For the sequence GGAACAACUGAAAAUGAAGTT against Ppp1r21, the z-score is -1.21.
For the sequence CCAAGUGGUACGACCAUGATT against Gcnt3, the z-score is 1.3.
On to GGUUCAGACACCACUUCAGTT against Bgn, for which the z-score was 2.56 (active).
The figure for GGCCACGUUUCUCUUCACCTT against Nyx is -1.12.
As for GGAAUAAUAGAGGAAUGAGTT against Bclaf1, the z-score is -1.61.
Turning to GCCCAUGUUUUUUUUUCUGTT against Olfr648, the z-score was 0.776.
Regarding GCCUCUGGCAGAGAAAAGATT against 4930579K19Rik, the z-score was -1.78.
With GGAGUGGGAGAAGAUGGAATT against Mbd4, the z-score is 2.17 (active).
On to GGACUUACUUCCCAUUUCGTT against Gdpd3, for which the z-score is 0.297.
Turning to GGAGAAGAACUAAAACUUATT against Bbs7, the z-score is 0.846.
The figure for GCAGUAACCUUCUAACAAATT against Foxn2 is -0.367; for GGACACACUCUACUUCCCATT against Mrgprg it is -0.196.
In the case of GGAAACAGGAAACAAUCUATT against Ccdc69, the z-score was 0.609.
The figure for CCAAAGUCUGUUAAUGGGUTT against 4921517D22Rik is 0.401; for GGCUGUCUUAUUAAAGCUATT against A730013G03Rik it is -2.19 (active).
As for CCUCUUCUUGUUUCAAGGGTT against Piezo2, the z-score is 0.062.
The figure for GGAGACCUUAAAAGAACAUTT against Ccdc134 is 0.775.
In the case of GGGAGAGAUCCUCAACAGGTT against Cdk5rap1, the z-score was -0.581.
The figure for GGCCAGUCCAAAGACCAUCTT against Hsd3b7 is 1.95.
In the case of GGGCCAAGAAAACCUACACTT against Cyp11b2, the z-score is 2.63 (active).
The result for GCCAAGCAUAAUCUAAUGATT against Prpf4b reads 0.851.
The result for CGGCUGUGUGCAUUUAAAGTT against Bmpr2 reads 0.616; that for GGAAAAGCAUCAAUUGAUGTT against Abca8b, -1.02.
Regarding CAUUGUCAUUCUGCUGGCATT against Olfr1249, the z-score was -0.0752.
As to GGAGCAGGACGAGAAUCAATT against Cdkn1c, the z-score was 3.62 (active).
Consider CCGCUACAGGUUUACCAAGTT against Rhox8, for which the z-score is 0.129.
As for GGUAUUGUGGCCAGUAUUUTT against Ptdss2, the z-score is 0.185.
The figure for GCAUCUCUUACUAAGAUUATT against Anxa4 is -0.433; for GCACUGAACUUUGUCGAUUTT against Fam122a it is 0.325; for GGAAACAUGUCCUCACACATT against Top3b it is 1.41.
CGAUGAUGAACGAUGGACATT against Mmp3: the z-score is 2.47 (active).
The result for GGGAGGAAGUGGAAGUUCUTT against Tsc22d1 reads 0.488; that for GGCUUUUCAGCAGGUUUAATT against Ube2g1, 5.04 (active).
For the sequence GGCAUUUGAGUGGACUGUUTT against Hirip3, the z-score was 0.421.
As for GGAGUCUUGGCCCUUUAAUTT against Zcchc12, the z-score is -1.09.
Consider GGUCUUCAGAUAAUCUUCCTT against Brinp1, for which the z-score was 1.91.
The figure for GGUGAUAGUACUGUCAGCCTT against Olfr1225 is -0.517; for CCAUGUUCCAGUUAAUGACTT against Ptch1 it is -0.419; for GCUCCUAUGCAAACAUUGCTT against Olfr1390 it is 0.489.
On to GGAGCUUCUAGACUGUACCTT against Lrmp, for which the z-score is 2.03 (active).
In the case of GCUUACCUGCUGUCUUAAUTT against F630003A18Rik, the z-score was 0.42.
For CCUGCAUUAGCAUGUUAGGTT against Gfral, the z-score was -0.483.
As to GGCACAAAAGAAGAUCCUGTT against Tnfaip8, the z-score is -1.53.
The figure for CGGUAUCUACAUCAUAAACTT against Rpsa is 0.172; for GCCUAACAAUAGUGGAAUUTT against Ms4a13 it is 2.76 (active).
With GGUUCUCGGUAAAUCCUGCTT against Slc35b1, the z-score is -1.07.
The figure for CCUAUUGAGUCAUCCAUCGTT against Utp25 is -0.586.
As for GGAACCUAGAGAAAAAGAATT against Iyd, the z-score was -1.18.
For the sequence GGGAUAUGUGAAGCCUCAGTT against Mospd3, the z-score is -1.21.
In the case of GGGCUGUUAUUUCAAGAAATT against Galnt13, the z-score is -0.173.
For the sequence GGAUCAGAACUUAUCUGUGTT against Utp23, the z-score was 0.383.
With GGACAGUGGAAGGAAUCCATT against 2310033P09Rik, the z-score is -2.91 (active).
For GGAACUGAAUGCGGAAUUCTT against Chil1, the z-score is 0.261.
GGAGAUGAACAAGGACCUATT against Apoa1: the z-score was 0.717.
For the sequence GGAAUACGACAGAACUCCATT against Extl1, the z-score is 0.218.
GGGCAGUGAAAUCCUGUCUTT against Trim16: the z-score is -2.81 (active).
As for UAAUGGCUGCUGUCUCCUGTT against Olfr441, the z-score is 0.405.
The result for GCGAAAGAUAUUGUGGAAGTT against Dixdc1 reads -0.511; that for “CGCACUUUGGCUUGUAAUUTT against Smad6”, 0.327.
The figure for GGUCAAUUUGGUUUGUGAATT against Cenpa is -0.374; for GGUCUACAACCAAAUCUGCTT against Clec7a it is -0.531.
The result for GCAAGUCCUACAAUACAACTT against Tk1 reads 5.5 (active); that for CCUACCAGUUCCUAUUUAGTT against Alas2, 0.452.
Turning to GGAGAACACUUUAAUGCUGTT against Ovch2, the z-score was 0.00992.
As to GGCAUGAGACAAGCUAGUCTT against Mrgpre, the z-score is -0.463.
The figure for CCUGCAUCGUACGCUACUUTT against Pcgf2 is -1.83; for CGAAGUCGUGGCAAUGAUUTT against Nfu1 it is 1.39; for GCAGUUUUGGGCAAUACCUTT against Olfr358 it is 1.22.
For the sequence GGGACUAAUGUUUUGCCUATT against Krt16, the z-score was -2.62 (active).
For GGGAAAGACUCAAGGUCCUTT against Olfr586, the z-score is 0.774.
CCCUAGUUACCAAUUCCACTT against Olfr293: the z-score is 2.61 (active).
Turning to GGCUUAAGGCUAAUGGUCUTT against Fxyd5, the z-score is -0.778.
Consider GCCAUUAAUGUACCAGGUUTT against Olfr894, for which the z-score was -0.202.
The result for GCCAUAUGGGCAGAUGUUUTT against Sec24b reads -0.682.

These data come from PubChem BioAssay AID1508600 (Functional Genomics Laboratory (NCATS/FGL), 2020).
